In PubChem BioAssay AID623868 (Vanderbilt High Throughput Screening Facility, 2012):
The whole screen tested about 2,100 compounds, of which about 760 (36%) were called active. A selection follows. A number with no mark means an inactive call.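 How the source made its calls: active means thallium-flux fluorescence traces judged by eye to show enhanced or reduced glutamate response, manual score 1 or -1, so both directions (some results past the limit were not filed as active); inactive means the rest, including fluorescent or raised-baseline compounds.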

test: non-GIRK thallium flux modulation in mGlu8 cells, confirmation, counter-screen for GIRK activator project, cell-based, HEK-293 rmGlu8, no GIRK (AID 623868); settings: thallium flux fluorescence, at 10 µM, actives lie on both sides, codes: 1 enhancer, -1 blocker, 0 none, thallium stimulus containing EC20 glutamate;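 further: extra codes mark interference with 3 for fluorescent and 4 for baseline rise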

With `CCCOc1cccc(C(=O)NC(=S)Nc2cccc(C(F)(F)F)c2)c1` as the compound, how does the manual score read?
The manual score was 1 (active).

With `O=C(c1ccc2nccnc2c1)N1CCN(Cc2ccc3c(c2)OCO3)CC1` as the compound, how does the manual score read?
Its manual score is 0.

With `O=C(NC(=S)Nc1nc2ccccc2s1)c1ccco1` as the compound, how does the manual score read?
The manual score was 1 (active).

For `CC(=O)Oc1ccc2c(c1)Oc1cc(OC(C)=O)ccc1C21OC(=O)c2ccccc21`, which manual score is on record?
The manual score was 3.

For `O=C(CSc1nnnn1-c1cccc2c1CCCC2)NC1CCCC1`, which manual score is on record?
The manual score was 0.

Which manual score does the source give for `COc1ccc(-c2nnc3sc(C4CCCCC4)nn23)cc1OC` here?
Its manual score is -0.5.

Which manual score does the source give for `CC(C)NC(=S)NC(=O)c1ccc(Cl)cc1Cl` here?
Its manual score is 1 (active).

For `O=C(Nc1nnc(-c2ccc3c(c2)CCCC3)o1)c1ccccc1`, which manual score is on record?
The manual score was 1 (active).

For `N#CCSc1nc2ccc(N3CCOCC3)cc2c(=O)n1CCc1ccccc1`, which manual score is on record?
Its manual score is 0.

Which manual score does the source give for `CC(C)(C)NC(=O)C(=O)NNC(=O)c1ccc(C(C)(C)C)cc1` here?
Its manual score is 1 (active).

Which manual score does the source give for `COc1ccc(OC)c(Nc2ncnc3c2cnn3-c2cccc(C)c2)c1` here?
The manual score was 0.

With `CCn1c(NC(=O)Nc2cccc(C)c2C)cc2sccc21` as the compound, how does the manual score read?
Its manual score is 0.

Which manual score does the source give for `COc1cc(C(=O)NC2CC3CCCC(C2)N3CC(=O)Nc2ccccc2)cc(OC)c1OC` (stereo not drawn) here?
Its manual score is -1 (active).

Which manual score does the source give for `COc1ccc(C(C)N2CC34C=CC(O3)C(C(=O)OCC(C)C)C4C2=O)cc1` (stereo not drawn) here?
The manual score was 0.

Which manual score does the source give for `CCCOC(=O)c1ccc(NC(=O)c2ccoc2C)cc1` here?
Its manual score is 0.

Which manual score does the source give for `CCC1(C)Cc2c(sc3c2c(=O)n(C)c2nnc(SCc4ccc5c(c4)OCO5)n32)CO1` (stereo not drawn) here?
Its manual score is 0.

For `COc1ccc(/C=N/n2c(SC)nnc2-c2ccccc2)c(OC)c1OC`, which manual score is on record?
The manual score was -1 (active).

For `CCOC(=O)c1c(C)oc2ccc(O)c(CN3CCCCC3)c12`, which manual score is on record?
The manual score was 0.

For `Cc1cc(NC(=O)c2ccccc2Oc2ccccc2)no1`, which manual score is on record?
Its manual score is -1 (active).

For `Cc1ccc2cccc(Oc3nnnn3-c3ccccc3)c2n1`, which manual score is on record?
The manual score was 0.

For `S=C(Nc1cccc(Cl)c1)Nc1cccc2cnccc12`, which manual score is on record?
Its manual score is 0.

With `COc1ccc(OC)c(S(=O)(=O)N(C)CC(=O)N2CCN(c3ccccc3F)CC2)c1` as the compound, how does the manual score read?
The manual score was 0.

Which manual score does the source give for `CNc1nc(Cl)nc(NC(C)(C)C)n1` here?
Its manual score is 0.

With `COc1ccc(Br)cc1CNC(=O)Nc1cccs1` as the compound, how does the manual score read?
Its manual score is 0.

With `O=C(c1csc2c1CCCC2)N1CCN(c2ccc(F)cc2)CC1` as the compound, how does the manual score read?
Its manual score is 0.

With `CN1CCN(C(=O)Nc2cccc3ccccc23)CC1` as the compound, how does the manual score read?
Its manual score is 0.

With `COc1cc(/C=C(\C#N)C(=O)Nc2cccnc2)ccc1OC(C)C` as the compound, how does the manual score read?
The manual score was 0.

With `Cc1cccc(-n2c(-c3csc(C(C)C)c3)n[nH]c2=S)c1` as the compound, how does the manual score read?
Its manual score is 1 (active).

Which manual score does the source give for `Cc1oncc1C(=S)Nc1ccccc1` here?
The manual score was 0.

Which manual score does the source give for `O=C(COC(=O)c1cccc(N2C(=O)c3ccccc3C2=O)c1)Nc1ccccc1` here?
Its manual score is 0.

Which manual score does the source give for `O=c1c2cc(Br)ccc2nc(-c2cccc(C(F)(F)F)c2)n1O` here?
Its manual score is 1 (active).

Which manual score does the source give for `CCCn1c(NCc2ccc(N(C)C)cc2)nc2ccccc21` here?
Its manual score is 0.

For `CCc1cc2cc(C)ccc2nc1SCC(=O)N1CCN(C(=O)c2ccco2)CC1`, which manual score is on record?
Its manual score is 0.

For `CC1=NN(c2ccccc2)C(=O)/C1=C\c1c(C)[nH]n(-c2ccccc2)c1=O`, which manual score is on record?
Its manual score is 0.

For `N#C/C(=C/C=C/c1ccccc1)C(=O)Nc1ccccc1`, which manual score is on record?
The manual score was 0.

With `CCOc1ccc(-n2c(SCc3nc(-c4cccs4)no3)nnc2-c2ccncc2)cc1` as the compound, how does the manual score read?
The manual score was 0.

Which manual score does the source give for `COC(=O)c1c(NS(=O)(=O)c2cccs2)sc2c1CCCC2` here?
Its manual score is 1 (active).

With `Cc1cccc(NC(=O)NC(C)CCc2ccccc2)c1` (stereo not drawn) as the compound, how does the manual score read?
The manual score was 0.

Which manual score does the source give for `Cc1cccc(-n2ncc3c(NCCc4ccc(S(N)(=O)=O)cc4)ncnc32)c1` here?
Its manual score is 0.

Which manual score does the source give for `CCOC(=O)C1=C(CC)Nc2ccccc2N=C1NC(=O)Nc1ccc(Cl)c(Cl)c1` here?
Its manual score is 0.

Which manual score does the source give for `CC/C(=N\NC(=S)Nc1cc(C)ccc1C)c1ccc(OC(F)F)cc1` here?
Its manual score is 0.

For `CC(Oc1ccc(Cl)cc1Cl)C(=O)NC(=S)N1CCc2ccccc21` (stereo not drawn), which manual score is on record?
The manual score was 1 (active).

For `COc1ccc(OCCCN2CCCCCC2)cc1`, which manual score is on record?
Its manual score is 0.

With `CC(C)c1cc(C(F)(F)F)n2nc(C(=O)Nc3ccc4c(c3)OCO4)cc2n1` as the compound, how does the manual score read?
The manual score was 0.

With `CO/N=C(\Cn1ncc(N2CCCC2)c(Cl)c1=O)c1ccc(Cl)cc1` as the compound, how does the manual score read?
The manual score was 0.

Which manual score does the source give for `CCSc1nnc(NC(=O)CC)s1` here?
Its manual score is 0.

For `S=C1NC(c2ccccc2)=NCN1c1ccc(Cl)cc1`, which manual score is on record?
The manual score was 1 (active).

For `CC1CN(C(=O)C2CCCCC2)C(C)CN1C(=O)C1CCCCC1` (stereo not drawn), which manual score is on record?
Its manual score is 0.

For `CC(C)N(Cc1nc(-c2ccccc2)no1)C(=O)CSc1ccccc1`, which manual score is on record?
Its manual score is 0.

For `COC(=O)c1ccc(N2C(=O)CC(Sc3n[nH]c(C)n3)C2=O)cc1` (stereo not drawn), which manual score is on record?
The manual score was 0.

With `Oc1ccccc1CNc1ccc(Br)cn1` as the compound, how does the manual score read?
The manual score was 0.

With `O=C(NC(=S)Nn1cnc2c(cnn2-c2ccccc2)c1=O)c1ccc(Oc2ccccc2)cc1` as the compound, how does the manual score read?
The manual score was 1 (active).

For `CCCCOC(=O)c1ccc(NC(=S)NC(=O)c2c(Br)c(C)nn2C)cc1`, which manual score is on record?
Its manual score is 1 (active).

With `CC12CCC(C(=O)N(CSC(=S)N/N=C\c3ccccc3)C1=O)C2(C)C` (stereo not drawn) as the compound, how does the manual score read?
Its manual score is 1 (active).

For `Cc1cccc(NC(=S)NNC(=O)c2csc3c2CCC(C)C3)c1` (stereo not drawn), which manual score is on record?
Its manual score is 1 (active).

With `COc1ccc(Cl)cc1C(=O)CSc1nnnn1C1CCCC1` as the compound, how does the manual score read?
Its manual score is 0.

With `COc1ccc(CN(CCC#N)C(=S)NC(=O)c2ccccc2)cc1` as the compound, how does the manual score read?
Its manual score is 1 (active).

With `N#C/C(=C/c1ccc(N2CCOCC2)o1)c1nc2ccccc2[nH]1` as the compound, how does the manual score read?
The manual score was 3.

For `CC(=O)c1ccc(N2CCCC2)c(F)c1`, which manual score is on record?
Its manual score is 0.

With `Cc1cc2c(cc1C)NC(c1c(C)n(C)n(-c3ccccc3)c1=O)C1=C(CC(C)(C)CC1=O)N2` (stereo not drawn) as the compound, how does the manual score read?
Its manual score is 3.

With `CC(C)COn1c(=S)[nH]c2ccccc2c1=O` as the compound, how does the manual score read?
The manual score was 1 (active).

With `COc1ccc(C(=O)NC(=S)N2CCC(C)CC2)cc1` as the compound, how does the manual score read?
Its manual score is 1 (active).

Which manual score does the source give for `Cc1noc(C)c1CSc1nc2ccccc2c(=O)n1-c1ccc(F)cc1F` here?
The manual score was 0.

With `CCOC(=O)N/N=C/c1c(C)nn(-c2ccccc2Cl)c1Cl` as the compound, how does the manual score read?
The manual score was 0.

With `COc1cc(OC)c(-c2c3cc(O)c(=O)cc-3oc3cc(O)c(O)cc23)cc1OC` as the compound, how does the manual score read?
The manual score was 3.

For `CC1CCCN(S(=O)(=O)c2ccc(C(=O)Nc3nnc(-c4ccccc4Cl)o3)cc2)C1` (stereo not drawn), which manual score is on record?
The manual score was 1 (active).

For `Brc1ccccc1-c1nnc2sc(-c3ccc4c(c3)OCCO4)nn12`, which manual score is on record?
Its manual score is -1 (active).

With `CN(C1CCCCC1)S(=O)(=O)c1ccc(NC(=S)NC(=O)c2cccs2)cc1` as the compound, how does the manual score read?
The manual score was 1 (active).
